Consider 99 compounds from PubChem BioAssay AID778 (Sanford-Burnham Center for Chemical Genomics, 2007).

About 20,000 (21%) of roughly 96,000 compounds were called active. A selection follows. Unmarked numbers belong to inactive results.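 How the source made its calls: active means CYP2C19 inhibition above a set limit at 5 µM in the primary screen (cut at about 50% in these data); inactive means the rest.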

Broadly, the inhibition is the change of the read-out against control, counted positive when it falls.

The experiment deals with Cytochrome P450 2C19 (Homo sapiens) (UniProt P33261). Description: blockers of cytochrome P450 2C19 activity – biochemical, luminescence, ADME assay, primary screen (AID 778).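 Further: plate controls were negative control wells for no effect and 2.5 mM tranylcypromine positive control for full effect.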 The following applies: CYP2C19 Supersomes, luciferin-H EGE luminescence, 30 min; at 5 µM; hits give high values.
Chain of Cytochrome P450 2C19 (Homo sapiens) (P33261 whole entry, looked up): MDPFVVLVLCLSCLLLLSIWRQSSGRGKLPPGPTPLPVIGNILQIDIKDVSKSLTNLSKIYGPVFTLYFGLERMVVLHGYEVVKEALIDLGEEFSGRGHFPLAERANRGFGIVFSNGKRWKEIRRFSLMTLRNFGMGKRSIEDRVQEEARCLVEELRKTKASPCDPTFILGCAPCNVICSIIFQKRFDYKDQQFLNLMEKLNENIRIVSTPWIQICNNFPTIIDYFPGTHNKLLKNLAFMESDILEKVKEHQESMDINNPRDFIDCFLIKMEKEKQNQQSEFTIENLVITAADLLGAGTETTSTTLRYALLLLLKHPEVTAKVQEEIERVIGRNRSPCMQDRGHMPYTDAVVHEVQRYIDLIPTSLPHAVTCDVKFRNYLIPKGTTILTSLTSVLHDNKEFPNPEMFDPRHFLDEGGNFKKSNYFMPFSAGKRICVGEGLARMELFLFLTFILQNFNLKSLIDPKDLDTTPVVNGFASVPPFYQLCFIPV
Consider `CCCOc1ccc(CN(CCO)CCO)cc1C(=O)OC`, for which the inhibition was 0.9%.

Regarding `CCc1ccc2oc(-c3ccc(N)cc3)nc2c1`, the inhibition is -5.5%.

In the case of `CC1(C)Oc2ccc(C(=O)N3CCOCC3)cc2N(CC(=O)Nc2ccccc2)C1=O`, the inhibition is 30.3%.

Consider `Cc1ccc2oc(=O)c3cnn(CC(=O)N4CCCCCC4)c3c2c1`, for which the inhibition is -5.2%.

As to `CCOC(=O)c1c(-c2ccccc2)csc1NC(=S)NC(=O)c1ccccc1`, the inhibition was -8.6%.

For the compound `CCOC(=O)C1=C(C)Nc2sc(C(=O)c3ccc(Br)cc3)c(N)c2C1c1ccc(C(=O)OC)cc1` (centres undefined), the inhibition is 88.2% (active).

As for `O=C(Nc1nccs1)c1cc(S(=O)(=O)N2CCOCC2)c(Cl)cc1Cl`, the inhibition was 12.5%.

With `N#Cc1ccc(-c2ccc(F)cc2)nc1Sc1ccccc1`, the inhibition is 3.5%.

In the case of `CCCOc1ccccc1C(=O)NCCCC(=O)O`, the inhibition is 9.9%.

Turning to `COc1ccc(OC)c2[nH]c(=O)c(CCNC(=O)C(C)(C)C)cc12`, the inhibition was 13.1%.

For the compound `Cc1ccc(SC(=O)COc2ccc(C)c(C)c2)cc1`, the inhibition is 1.6%.

`CN(c1cccc(NC(=O)Nc2ccc(Cl)cc2)c1)S(C)(=O)=O`: the inhibition is 28.5%.

Turning to `CCc1nnc(NC(=O)CSc2nnc(-c3ccncc3)n2Cc2ccccc2)s1`, the inhibition is 41.3%.

Consider `Cc1nn(Cc2ccc(Cl)c(Cl)c2)c(C)c1NC(=O)c1cc(C2CC2)on1`, for which the inhibition is 95% (active).

Take `CCc1nc2oc3ccccc3c(=O)c2c(=O)n1Cc1ccc(OC)cc1`: the inhibition is -0.6%.

Take `Cc1ccc(CNC(=O)C2CCCN(S(C)(=O)=O)C2)cc1` (centres undefined): the inhibition was 26.6%.

As for `COc1ccccc1Oc1ccc(S(=O)(=O)Nc2cccnc2)cc1`, the inhibition is 87.6% (active).

For `COc1cc(/C=N/O)cc(Br)c1OCc1cccc(Cl)c1`, the inhibition was 4.4%.

Turning to `O=C(O)c1ccc(NC(=O)C2CCCCC2)cc1`, the inhibition is -21.5%.

With `CC1Cc2ccccc2N1C(=O)CSc1nc2ccccc2o1` (centres undefined), the inhibition is 76.8% (active).

In the case of `O=C1CSC(c2cccc(F)c2)N1c1ccc(O)cc1` (centres undefined), the inhibition was 26.3%.

With `CCOc1c2ccc(C(=O)NC3CCCc4ccccc43)cc2nn1CC` (centres undefined), the inhibition was 29.9%.

With `CCn1c(/C=C/c2ccc([N+](=O)[O-])o2)nc2ccccc2c1=O`, the inhibition was -3.3%.

In the case of `Cc1nc(C)c(C(=O)Nc2cccc(C)c2C)o1`, the inhibition was -14.2%.

Consider `COc1ccc(N2CCN(C(c3cc4ccc(C)cc4[nH]c3=O)c3nnnn3C3CCCC3)CC2)cc1` (centres undefined), for which the inhibition is 54.4% (active).

For the compound `Cc1ccc(S(=O)(=O)N2CCN(S(=O)(=O)N3CCOCC3)CC2)cc1`, the inhibition was 7.3%.

For `O=C(c1ccccc1)C(Cn1cncn1)C(Sc1ccccc1)c1ccccc1` (centres undefined), the inhibition is 99.3% (active).

For `Cc1cc(C)c(C)c(S(=O)(=O)Nc2ccc(O)cc2)c1C`, the inhibition is 50.9% (active).

As to `COc1cc(/C=C(/NC(=O)c2ccccc2)C(=O)Nc2cccc(O)c2)c([N+](=O)[O-])cc1OC`, the inhibition was 6.1%.

Consider `Cc1ccc(F)cc1NC(=O)c1cccc(N(C)C)c1`, for which the inhibition was 8.6%.

In the case of `CC(=O)N1CCCc2cc(S(=O)(=O)CCC(=O)N3CCN(c4ccccc4)CC3)ccc21`, the inhibition was 29.1%.

In the case of `CCCn1c(=NC(C)=O)c(C(=O)OCC)cc2c(=O)n3ccccc3nc21`, the inhibition is -6.3%.

As for `CCOc1ccc(S(=O)(=O)n2ccnc2)c2ccccc12`, the inhibition was 66.5% (active).

Consider `Cc1nc(SCC(=O)N2CCc3ccccc3C2)c2c(C)c(C)sc2n1`, for which the inhibition was 20%.

For `CCCN1CCN(C(=O)Cn2ncc3ccccc32)CC1`, the inhibition was 12.6%.

`Cc1cccc(N(CC(=O)N2CCOCC2)S(C)(=O)=O)c1`: the inhibition was 3.3%.

For the compound `COc1ccc(NC(=O)CN2CCN(S(=O)(=O)c3ccc(F)cc3)CC2)cc1Cl`, the inhibition was 0.5%.

For the compound `O=C(Nc1ccccc1N1CCCCC1)c1cccc(F)c1`, the inhibition was 19%.

Consider `Cc1c(-c2ccccc2)cn2c1-c1ccc(C)n1CC2`, for which the inhibition was 1.7%.

Take `Cc1cc(N(C)C)cc(C)[n+]1[O-]`: the inhibition is -6.3%.

With `COCCNCCOCCOc1cccc(OC)c1`, the inhibition is 10.2%.

For `COc1ccccc1-n1cnc2cc(NS(=O)(=O)c3ccccc3)ccc21`, the inhibition is 64.8% (active).

As for `COCCNC(=O)c1snc2ccc(Cl)cc12`, the inhibition was -5.7%.

With `CN=C1SC(CC(=O)Nc2ccc(C(=O)O)cc2)C(=O)N1C` (centres undefined), the inhibition was -4.9%.

`O=S(=O)(Nc1ccccc1N1CCOCC1)c1ccc(Cl)s1`: the inhibition is 50.4% (active).

Take `O=C1CC(c2ccccc2)C(=O)N1c1cccc(O)c1` (centres undefined): the inhibition was 60.7% (active).

For the compound `COc1ccccc1Cn1c(=S)[nH]c2cc(C(=O)N3CCN(C)CC3)ccc2c1=O`, the inhibition was -10.4%.

In the case of `COCn1c(COc2ccccc2)nc2ccccc21`, the inhibition is 51.4% (active).

On to `Cn1c(SCC(=O)OC2CCCCC2)nnc1-c1ccc(S(=O)(=O)N2CCCC2)cc1`, for which the inhibition is 5.7%.

Turning to `CCCOC(=O)Nc1sc2c(c1C(=O)OCC)CCC2`, the inhibition is -7.3%.

Consider `Oc1c(CN2CCN(c3ccc(F)cc3)CC2)cc(Cl)c2cccnc12`, for which the inhibition was 18.8%.

With `Cc1cccn2c(=O)c3cc(C(=O)N4COCC4(C)C)n(C)c3nc12`, the inhibition is 0.5%.

Consider `CC1(C)Cc2cccc(OCC(N)=O)c2O1`, for which the inhibition was -16.5%.

For the compound `CC(=O)Nc1ccc(NS(=O)(=O)c2cc(C)sc2C)cc1`, the inhibition is 93.5% (active).

As for `Cc1ccc(NC(=O)c2cc(-c3ccc(C)o3)nc3ccccc23)nc1`, the inhibition was -3.9%.

As for `c1csc(-c2cn3c(n2)SCC3)c1`, the inhibition was -13.7%.

Turning to `Cc1cc(OC(=O)c2c(Cl)cccc2Cl)nc(C)n1`, the inhibition is -6.5%.

Consider `CC1CCCN(Cc2nc3c(c(=O)n(C)c(=O)n3C)n2CC(=O)c2ccccc2)C1` (centres undefined), for which the inhibition is 15.6%.

Consider `Cc1nn(CCOc2ccccc2)c(=O)n1-c1ccccc1F`, for which the inhibition is 53.1% (active).

On to `CCOn1c(SC(C)C)nc2ccccc2c1=O`, for which the inhibition was -0.2%.

As to `COc1cccc(-c2cc3nc4c(c(N5CCC6(CC5)OCCO6)n3n2)CCCC4)c1`, the inhibition is 24.8%.

For `COc1ccc(Cc2nnc(SCC(=O)c3cccc([N+](=O)[O-])c3)n2C)cc1`, the inhibition is 15.5%.

For the compound `O=C(c1ccc(=O)[nH]c1)N(Cc1ccco1)C1(C(=O)NC2CCCCC2)CCCCC1`, the inhibition was -4.2%.

Take `CCCCSc1nnc(-c2ccc(C)cc2)o1`: the inhibition is 49.4%.

As for `CCOC(=O)c1cc(NC(=O)c2ccc(Cl)cc2)c(=O)oc1-c1ccccc1`, the inhibition was 6.8%.

For `CC(CC(=O)Nc1cc(C(F)(F)F)ccc1Cl)c1ccccc1` (centres undefined), the inhibition was 61% (active).

Turning to `COc1cc2cc(CN(CCN3CCCC3)C(=O)Nc3ccccc3Cl)c(=O)[nH]c2cc1OC`, the inhibition is 7.9%.

As for `Cc1nn(C(=O)c2ccoc2C)c(N)c1-c1ccccc1`, the inhibition is 29.7%.

Take `O=C(CN(c1ccccc1)S(=O)(=O)c1ccc(Cl)cc1)Nc1ccccc1C(=O)N1CCCC1`: the inhibition is 86.7% (active).

Take `NS(=O)(=O)c1cccnc1Nc1cccc(Cl)c1`: the inhibition was 40.5%.

Regarding `Cc1cccc(C(=O)NCCCN2CCCC2=O)c1`, the inhibition was 21.8%.

As to `COc1ccc(C(=O)CN2C(=O)NC(C)(c3ccc(C)cc3)C2=O)cc1OC` (centres undefined), the inhibition was 1.3%.

As for `C=CCCC(=O)Nc1nc(C)c(-c2csc(Nc3ccc(Cl)cc3)n2)s1`, the inhibition was 56.4% (active).

Turning to `CCC(=O)Nc1nc2ccccc2n1Cc1ccccc1C`, the inhibition is 49.7%.

As to `O=C(c1ccccc1Oc1ccccc1)N1CCN(c2ccc(F)cc2)CC1`, the inhibition was 87.1% (active).

For the compound `O=C(CCCOc1ccccc1)Nc1cccc(C(=O)O)c1`, the inhibition was 1.2%.

`CC1CSc2nnc(CCc3ccccc3)n21` (centres undefined): the inhibition was 2.1%.

On to `CC(NC(=O)C1CCC(CNc2c(N3CCOCC3)c(=O)c2=O)CC1)c1ccccc1` (centres undefined), for which the inhibition is -2.1%.

Turning to `CCN1CCCC1CNC(=O)Cn1cnc2ccc(S(=O)(=O)N3CCC(C)CC3)cc2c1=O` (centres undefined), the inhibition is -0.8%.

For the compound `COc1ccc(-n2c(SCC(=O)OC(C)C)nnc2-c2ccccn2)cc1`, the inhibition is 12%.

For `CCOC(=O)C1CCN(c2ncnc3c2oc2ccc(Br)cc23)CC1`, the inhibition was 43.1%.

`Cc1ccc(-n2nc3c(c2NC(=O)c2ccc4c(c2)OCO4)CSC3)c(C)c1`: the inhibition was 3.6%.

On to `Cc1nc2c(c(=O)n1Cc1ccco1)c1nc3ccccc3nc1n2Cc1ccccc1`, for which the inhibition was 3%.

Consider `CC(C)NS(=O)(=O)c1ccc(OCC(=O)Nc2ccc3c(c2)OCCO3)cc1`, for which the inhibition is 28.9%.

Consider `Cc1cc(N2CCCC2)n2nc(C)c(-c3ccccc3)c2n1`, for which the inhibition is -17.7%.

Regarding `O=C(N/N=C/c1ccc(O)c(O)c1)C1c2ccccc2Oc2ccccc21`, the inhibition was -4.1%.

For the compound `COc1ccc(-c2c3c(=O)n(C)c(=O)n(C)c3cn2NC(C)=O)cc1`, the inhibition is -2.1%.

In the case of `CC(=O)C1C(c2ccc(Cl)cc2)NC(=O)NC1(O)C(F)(F)F` (centres undefined), the inhibition is 39%.

For `Cc1nonc1NC(=O)c1ccccc1Br`, the inhibition is -11.9%.

Regarding `CCCNC(=S)NC1CC2CCCC(C1)N2CC(C)C` (centres undefined), the inhibition was 6.3%.

For `CCCN1CCN(CCCNC(=O)CN2C(=O)COc3ccccc32)CC1`, the inhibition is -16.5%.

Regarding `Cc1nnc(C)n1/N=C/c1ccc(C(C)C)cc1`, the inhibition is 10.5%.

For `O=C(NCc1ccccc1)[C@@H]1CSC2c3ccccc3C(=O)N21` (some centres undefined), the inhibition is 81.2% (active).

Take `Oc1ccccc1/C=N/n1c(-c2cccs2)n[nH]c1=S`: the inhibition is -14.5%.

Regarding `CCOC(=O)CCc1c(C)c(C#N)c2[nH]c3ccccc3n2c1=O`, the inhibition is 27.1%.

Consider `CC12C(=O)N(n3cnnc3)C(=O)C1C1C=CC2C1` (centres undefined), for which the inhibition was -13.7%.

As to `CC(CN1CCOCC1)c1ccccc1` (centres undefined), the inhibition was 26.4%.

`S=c1[nH]nc(CSCc2ccc(Cl)cc2Cl)n1-c1ccccc1`: the inhibition is 64.8% (active).

Turning to `Cc1cccc(C)c1NC(=O)CCCSc1nnc(-c2ccco2)n1-c1ccccc1`, the inhibition is 23.1%.
